In article PMC11006913:
Numbering of substitutions follows the chain as printed.

Experiments:
Assay in all cases: PBM; 200 nM protein, PBS
Conditions in all cases: dsDNA, one strand shown
[1] = molecular target: HOXC9 (Homo sapiens, UniProt P31274 178-260, K195R)
[2] = molecular target: T1, PAX4 (Homo sapiens, UniProt O43316 9-242, R200K)
T1 sequence: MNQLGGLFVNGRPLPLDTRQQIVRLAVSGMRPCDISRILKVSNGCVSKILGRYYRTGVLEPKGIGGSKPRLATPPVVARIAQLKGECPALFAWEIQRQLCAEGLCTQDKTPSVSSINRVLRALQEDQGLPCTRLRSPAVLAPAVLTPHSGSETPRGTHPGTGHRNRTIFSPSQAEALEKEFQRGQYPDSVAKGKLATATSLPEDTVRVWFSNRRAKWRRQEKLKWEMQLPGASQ

[3] = molecular target: T2, PAX4 (Homo sapiens, UniProt O43316 9-242)
T2 sequence: T1 sequence with K192R

[4] = molecular target: T3, NKX2-6 (Homo sapiens, UniProt A6NCS4 118-204, R150C)
T3 sequence: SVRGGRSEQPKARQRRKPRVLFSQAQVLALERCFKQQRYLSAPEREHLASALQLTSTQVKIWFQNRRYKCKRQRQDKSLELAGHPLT

[5] = molecular target: HOXC9 (Homo sapiens, UniProt P31274 178-260)
Chain of HOXC9 (Homo sapiens, UniProt P31274 178-260) (P31274 178-260): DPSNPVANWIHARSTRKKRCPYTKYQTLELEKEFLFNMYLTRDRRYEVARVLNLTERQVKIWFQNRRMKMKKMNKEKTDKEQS

[6] = molecular target: T4, PAX4 (Homo sapiens, UniProt O43316 9-242, R200Q)
T4 sequence: T1 sequence with K192Q

[7] = molecular target: HOXC9 (Homo sapiens, UniProt P31274 178-260, R193K)
Chain of HOXC9 (Homo sapiens, UniProt P31274 178-260, R193K) (P31274 178-260 R193K): as the sequence (P31274 178-260) above, with R16K counted along it

[8] = molecular target: T5, PAX4 (Homo sapiens, UniProt O43316 9-242, F177V)
T5 sequence: T1 sequence with F169V, K192R

[9] = molecular target: T6, PAX4 (Homo sapiens, UniProt O43316 9-242, F177Y)
T6 sequence: T1 sequence with F169Y, K192R

[10] = molecular target: HOXC9 (Homo sapiens, UniProt P31274 178-260, R222W)
Chain of HOXC9 (Homo sapiens, UniProt P31274 178-260, R222W) (P31274 178-260 R222W): as the sequence (P31274 178-260) above, with R45W counted along it

[11] = molecular target: T7, PAX4 (Homo sapiens, UniProt O43316 9-242, R227W)
T7 sequence: T1 sequence with K192R, R219W

[12] = molecular target: HOXB6 (Homo sapiens, UniProt P17509 132-218, K202E)
Chain of HOXB6 (Homo sapiens, UniProt P17509 132-218, K202E) (P17509 132-218 K202E): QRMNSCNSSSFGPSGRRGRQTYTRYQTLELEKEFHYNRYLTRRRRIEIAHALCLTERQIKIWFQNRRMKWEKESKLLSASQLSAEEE

[13] = molecular target: ALX3 (Homo sapiens, UniProt O95076 139-225, N203Q)
Chain of ALX3 (Homo sapiens, UniProt O95076 139-225, N203Q) (O95076 139-225 N203Q): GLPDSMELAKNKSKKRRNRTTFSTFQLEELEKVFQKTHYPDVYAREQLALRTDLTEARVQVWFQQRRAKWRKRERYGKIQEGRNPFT

[14] = molecular target: ALX3 (Homo sapiens, UniProt O95076 139-225)
Chain of ALX3 (Homo sapiens, UniProt O95076 139-225) (O95076 139-225): as the sequence (O95076 139-225 N203Q) above, with Q65N counted along it

[15] = molecular target: ALX3 (Homo sapiens, UniProt O95076 139-225, N203S)
Chain of ALX3 (Homo sapiens, UniProt O95076 139-225, N203S) (O95076 139-225 N203S): as the sequence (O95076 139-225 N203Q) above, with Q65S counted along it

[16] = molecular target: HOXB6 (Homo sapiens, UniProt P17509 132-218)
Chain of HOXB6 (Homo sapiens, UniProt P17509 132-218) (P17509 132-218): as the sequence (P17509 132-218 K202E) above, with E71K counted along it

[17] = molecular target: ALX4 (Homo sapiens, UniProt Q9H161 200-286)
Chain of ALX4 (Homo sapiens, UniProt Q9H161 200-286) (Q9H161 200-286): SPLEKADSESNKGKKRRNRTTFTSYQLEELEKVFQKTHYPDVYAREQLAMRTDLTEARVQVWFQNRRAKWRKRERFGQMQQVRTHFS

[18] = molecular target: ALX4 (Homo sapiens, UniProt Q9H161 200-286, Q225E)
Chain of ALX4 (Homo sapiens, UniProt Q9H161 200-286, Q225E) (Q9H161 200-286 Q225E): as the sequence (Q9H161 200-286) above, with Q26E counted along it

[19] = molecular target: MSX2 (Homo sapiens, UniProt P35548 130-214, R199I)
Chain of MSX2 (Homo sapiens, UniProt P35548 130-214, R199I) (P35548 130-214 R199I): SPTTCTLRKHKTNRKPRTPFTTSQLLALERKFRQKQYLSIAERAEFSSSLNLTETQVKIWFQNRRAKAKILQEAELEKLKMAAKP

[20] = molecular target: MSX2 (Homo sapiens, UniProt P35548 130-214)
Chain of MSX2 (Homo sapiens, UniProt P35548 130-214) (P35548 130-214): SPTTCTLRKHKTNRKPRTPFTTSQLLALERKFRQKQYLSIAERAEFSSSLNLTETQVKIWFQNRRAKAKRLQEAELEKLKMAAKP

[21] = molecular target: VAX1 (Homo sapiens, UniProt Q5SQQ9 86-172)
Chain of VAX1 (Homo sapiens, UniProt Q5SQQ9 86-172) (Q5SQQ9 86-172): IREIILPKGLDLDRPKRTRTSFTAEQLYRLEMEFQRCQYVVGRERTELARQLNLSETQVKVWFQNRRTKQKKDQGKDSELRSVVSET

[22] = molecular target: MSX2 (Homo sapiens, UniProt P35548 130-214, F161Y)
Chain of MSX2 (Homo sapiens, UniProt P35548 130-214, F161Y) (P35548 130-214 F161Y): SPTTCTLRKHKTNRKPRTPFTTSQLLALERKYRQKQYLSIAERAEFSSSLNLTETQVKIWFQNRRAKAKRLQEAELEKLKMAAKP

[23] = molecular target: VAX1 (Homo sapiens, UniProt Q5SQQ9 86-172, T142I)
Chain of VAX1 (Homo sapiens, UniProt Q5SQQ9 86-172, T142I) (Q5SQQ9 86-172 T142I): as the sequence (Q5SQQ9 86-172) above, with T57I counted along it

[24] = molecular target: VAX1 (Homo sapiens, UniProt Q5SQQ9 86-172, K157R)
Chain of VAX1 (Homo sapiens, UniProt Q5SQQ9 86-172, K157R) (Q5SQQ9 86-172 K157R): as the sequence (Q5SQQ9 86-172) above, with K72R counted along it

[25] = molecular target: HOXA4 (Homo sapiens, UniProt Q00056 201-287, W262R)
Chain of HOXA4 (Homo sapiens, UniProt Q00056 201-287, W262R) (Q00056 201-287 W262R): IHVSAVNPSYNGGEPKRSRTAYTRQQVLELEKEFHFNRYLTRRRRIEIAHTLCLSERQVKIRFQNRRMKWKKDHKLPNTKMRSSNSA

[26] = molecular target: HOXA4 (Homo sapiens, UniProt Q00056 201-287)
Chain of HOXA4 (Homo sapiens, UniProt Q00056 201-287) (Q00056 201-287): as the sequence (Q00056 201-287 W262R) above, with R62W counted along it

[27] = molecular target: HOXA4 (Homo sapiens, UniProt Q00056 201-287, W262F)
Chain of HOXA4 (Homo sapiens, UniProt Q00056 201-287, W262F) (Q00056 201-287 W262F): as the sequence (Q00056 201-287 W262R) above, with R62F counted along it

[28] = molecular target: HOXA7 (Homo sapiens, UniProt P31268 116-202)
Chain of HOXA7 (Homo sapiens, UniProt P31268 116-202) (P31268 116-202): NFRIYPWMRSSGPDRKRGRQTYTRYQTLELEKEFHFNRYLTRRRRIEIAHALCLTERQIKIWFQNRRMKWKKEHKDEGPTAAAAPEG

[29] = molecular target: ALX3 (Homo sapiens, UniProt O95076 139-225, L168Q)
Chain of ALX3 (Homo sapiens, UniProt O95076 139-225, L168Q) (O95076 139-225 L168Q): as the sequence (O95076 139-225 N203Q) above, with L30Q, Q65N counted along it

[30] = molecular target: ALX3 (Homo sapiens, UniProt O95076 139-225, L168V)
Chain of ALX3 (Homo sapiens, UniProt O95076 139-225, L168V) (O95076 139-225 L168V): as the sequence (O95076 139-225 N203Q) above, with L30V, Q65N counted along it

[31] = molecular target: HOXA7 (Homo sapiens, UniProt P31268 116-202, W177C)
Chain of HOXA7 (Homo sapiens, UniProt P31268 116-202, W177C) (P31268 116-202 W177C): as the sequence (P31268 116-202) above, with W62C counted along it

[32] = molecular target: NKX3-2 (Homo sapiens, UniProt P78367 192-278, P234S)
Chain of NKX3-2 (Homo sapiens, UniProt P78367 192-278, P234S) (P78367 192-278 P234S): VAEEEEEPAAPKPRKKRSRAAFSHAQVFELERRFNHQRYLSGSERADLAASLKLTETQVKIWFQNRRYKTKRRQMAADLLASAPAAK

[33] = molecular target: NKX3-2 (Homo sapiens, UniProt P78367 192-278)
Chain of NKX3-2 (Homo sapiens, UniProt P78367 192-278) (P78367 192-278): as the sequence (P78367 192-278 P234S) above, with S43P counted along it

[34] = molecular target: HOXC10 (Homo sapiens, UniProt Q9NYD6 254-340)
Chain of HOXC10 (Homo sapiens, UniProt Q9NYD6 254-340) (Q9NYD6 254-340): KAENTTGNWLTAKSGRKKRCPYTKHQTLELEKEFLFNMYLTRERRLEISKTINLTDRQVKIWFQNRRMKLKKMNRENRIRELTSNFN

[35] = molecular target: HOXA2 (Homo sapiens, UniProt O43364 129-215, R185T)
Chain of HOXA2 (Homo sapiens, UniProt O43364 129-215, R185T) (O43364 129-215 R185T): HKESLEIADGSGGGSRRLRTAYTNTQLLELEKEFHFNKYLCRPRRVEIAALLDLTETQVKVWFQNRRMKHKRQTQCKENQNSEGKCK

[36] = molecular target: HOXA2 (Homo sapiens, UniProt O43364 129-215, R185K)
Chain of HOXA2 (Homo sapiens, UniProt O43364 129-215, R185K) (O43364 129-215 R185K): as the sequence (O43364 129-215 R185T) above, with T57K counted along it

[37] = molecular target: HOXC10 (Homo sapiens, UniProt Q9NYD6 254-340, K271E)
Chain of HOXC10 (Homo sapiens, UniProt Q9NYD6 254-340, K271E) (Q9NYD6 254-340 K271E): as the sequence (Q9NYD6 254-340) above, with K18E counted along it

[38] = molecular target: HOXA2 (Homo sapiens, UniProt O43364 129-215, Y150S)
Chain of HOXA2 (Homo sapiens, UniProt O43364 129-215, Y150S) (O43364 129-215 Y150S): as the sequence (O43364 129-215 R185T) above, with Y22S, T57R counted along it

[39] = molecular target: HOXA2 (Homo sapiens, UniProt O43364 129-215)
Chain of HOXA2 (Homo sapiens, UniProt O43364 129-215) (O43364 129-215): as the sequence (O43364 129-215 R185T) above, with T57R counted along it

Chain of HOXC9 (Homo sapiens, UniProt P31274 178-260, K195R) (P31274 178-260 K195R): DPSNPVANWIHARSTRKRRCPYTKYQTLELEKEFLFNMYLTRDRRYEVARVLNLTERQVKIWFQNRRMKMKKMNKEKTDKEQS

CCGGGAGC
binding signal [1]: 9.52 upbm affinity estimate (log intensity, higher = more binding, comparable within an allelic series)
binding signal [2]: 9.29 upbm affinity estimate (log intensity, higher = more binding, comparable within an allelic series)
binding signal [3]: 9.27 upbm affinity estimate (log intensity, higher = more binding, comparable within an allelic series)
binding signal [4]: 9.24 upbm affinity estimate (log intensity, higher = more binding, comparable within an allelic series)
binding signal [5]: 9.61 upbm affinity estimate (log intensity, higher = more binding, comparable within an allelic series)
binding signal [6]: 9.33 upbm affinity estimate (log intensity, higher = more binding, comparable within an allelic series)
binding signal [7]: 9.49 upbm affinity estimate (log intensity, higher = more binding, comparable within an allelic series)
binding signal [8]: 9.16 upbm affinity estimate (log intensity, higher = more binding, comparable within an allelic series)
binding signal [9]: 9.2 upbm affinity estimate (log intensity, higher = more binding, comparable within an allelic series)
binding signal [10]: 9.58 upbm affinity estimate (log intensity, higher = more binding, comparable within an allelic series)
binding signal [11]: 9.25 upbm affinity estimate (log intensity, higher = more binding, comparable within an allelic series)

TAAGATGA
binding signal [1]: 10.9 upbm affinity estimate (log intensity, higher = more binding, comparable within an allelic series)
binding signal [12]: 9.54 upbm affinity estimate (log intensity, higher = more binding, comparable within an allelic series)
binding signal [5]: 10.7 upbm affinity estimate (log intensity, higher = more binding, comparable within an allelic series)
binding signal [13]: 8.17 upbm affinity estimate (log intensity, higher = more binding, comparable within an allelic series)
binding signal [7]: 10.9 upbm affinity estimate (log intensity, higher = more binding, comparable within an allelic series)
binding signal [14]: 9.17 upbm affinity estimate (log intensity, higher = more binding, comparable within an allelic series)
binding signal [10]: 10.2 upbm affinity estimate (log intensity, higher = more binding, comparable within an allelic series)
binding signal [15]: 8.25 upbm affinity estimate (log intensity, higher = more binding, comparable within an allelic series)
binding signal [16]: 10.1 upbm affinity estimate (log intensity, higher = more binding, comparable within an allelic series)

CCGGCTAG
binding signal [1]: 9.47 upbm affinity estimate (log intensity, higher = more binding, comparable within an allelic series)
binding signal [17]: 8.04 upbm affinity estimate (log intensity, higher = more binding, comparable within an allelic series)
binding signal [18]: 8.02 upbm affinity estimate (log intensity, higher = more binding, comparable within an allelic series)
binding signal [5]: 9.55 upbm affinity estimate (log intensity, higher = more binding, comparable within an allelic series)
binding signal [19]: 9.38 upbm affinity estimate (log intensity, higher = more binding, comparable within an allelic series)
binding signal [7]: 9.53 upbm affinity estimate (log intensity, higher = more binding, comparable within an allelic series)
binding signal [20]: 9.32 upbm affinity estimate (log intensity, higher = more binding, comparable within an allelic series)
binding signal [21]: 6.74 upbm affinity estimate (log intensity, higher = more binding, comparable within an allelic series)
binding signal [10]: 9.7 upbm affinity estimate (log intensity, higher = more binding, comparable within an allelic series)
binding signal [22]: 9.36 upbm affinity estimate (log intensity, higher = more binding, comparable within an allelic series)
binding signal [23]: 6.97 upbm affinity estimate (log intensity, higher = more binding, comparable within an allelic series)
binding signal [24]: 6.86 upbm affinity estimate (log intensity, higher = more binding, comparable within an allelic series)

CACGATCA
binding signal [25]: 10.2 upbm affinity estimate (log intensity, higher = more binding, comparable within an allelic series)
binding signal [26]: 11 upbm affinity estimate (log intensity, higher = more binding, comparable within an allelic series)
binding signal [27]: 10.3 upbm affinity estimate (log intensity, higher = more binding, comparable within an allelic series)

AGCAGCCC
binding signal [1]: 9.76 upbm affinity estimate (log intensity, higher = more binding, comparable within an allelic series)
binding signal [28]: 8.64 upbm affinity estimate (log intensity, higher = more binding, comparable within an allelic series)
binding signal [5]: 9.83 upbm affinity estimate (log intensity, higher = more binding, comparable within an allelic series)
binding signal [13]: 7.76 upbm affinity estimate (log intensity, higher = more binding, comparable within an allelic series)
binding signal [7]: 9.78 upbm affinity estimate (log intensity, higher = more binding, comparable within an allelic series)
binding signal [14]: 7.62 upbm affinity estimate (log intensity, higher = more binding, comparable within an allelic series)
binding signal [29]: 7.67 upbm affinity estimate (log intensity, higher = more binding, comparable within an allelic series)
binding signal [10]: 9.61 upbm affinity estimate (log intensity, higher = more binding, comparable within an allelic series)
binding signal [30]: 7.75 upbm affinity estimate (log intensity, higher = more binding, comparable within an allelic series)
binding signal [31]: 8.34 upbm affinity estimate (log intensity, higher = more binding, comparable within an allelic series)
binding signal [15]: 7.72 upbm affinity estimate (log intensity, higher = more binding, comparable within an allelic series)

ATATTGAG
binding signal [25]: 10.3 upbm affinity estimate (log intensity, higher = more binding, comparable within an allelic series)
binding signal [26]: 10.9 upbm affinity estimate (log intensity, higher = more binding, comparable within an allelic series)

ATAAATCG
binding signal [25]: 10.2 upbm affinity estimate (log intensity, higher = more binding, comparable within an allelic series)
binding signal [26]: 11.5 upbm affinity estimate (log intensity, higher = more binding, comparable within an allelic series)

ATATAACG
binding signal [25]: 10.4 upbm affinity estimate (log intensity, higher = more binding, comparable within an allelic series)
binding signal [26]: 11.4 upbm affinity estimate (log intensity, higher = more binding, comparable within an allelic series)
binding signal [16]: 10.7 upbm affinity estimate (log intensity, higher = more binding, comparable within an allelic series)

CAAGCTCG
binding signal [1]: 9.46 upbm affinity estimate (log intensity, higher = more binding, comparable within an allelic series)
binding signal [28]: 8.21 upbm affinity estimate (log intensity, higher = more binding, comparable within an allelic series)
binding signal [5]: 9.49 upbm affinity estimate (log intensity, higher = more binding, comparable within an allelic series)
binding signal [7]: 9.44 upbm affinity estimate (log intensity, higher = more binding, comparable within an allelic series)
binding signal [10]: 9.62 upbm affinity estimate (log intensity, higher = more binding, comparable within an allelic series)
binding signal [31]: 8.29 upbm affinity estimate (log intensity, higher = more binding, comparable within an allelic series)
binding signal [32]: 10.3 upbm affinity estimate (log intensity, higher = more binding, comparable within an allelic series)
binding signal [33]: 10.3 upbm affinity estimate (log intensity, higher = more binding, comparable within an allelic series)

GTCTATAA
binding signal [25]: 10.4 upbm affinity estimate (log intensity, higher = more binding, comparable within an allelic series)
binding signal [26]: 11.4 upbm affinity estimate (log intensity, higher = more binding, comparable within an allelic series)

AGTCTTTA
binding signal [25]: 10.2 upbm affinity estimate (log intensity, higher = more binding, comparable within an allelic series)
binding signal [26]: 11.2 upbm affinity estimate (log intensity, higher = more binding, comparable within an allelic series)
binding signal [27]: 10.4 upbm affinity estimate (log intensity, higher = more binding, comparable within an allelic series)

CGTCAATA
binding signal [25]: 10.2 upbm affinity estimate (log intensity, higher = more binding, comparable within an allelic series)
binding signal [26]: 10.9 upbm affinity estimate (log intensity, higher = more binding, comparable within an allelic series)

CCAGTCGG
binding signal [1]: 9.76 upbm affinity estimate (log intensity, higher = more binding, comparable within an allelic series)
binding signal [34]: 10.1 upbm affinity estimate (log intensity, higher = more binding, comparable within an allelic series)
binding signal [35]: 7.11 upbm affinity estimate (log intensity, higher = more binding, comparable within an allelic series)
binding signal [5]: 9.93 upbm affinity estimate (log intensity, higher = more binding, comparable within an allelic series)
binding signal [7]: 9.79 upbm affinity estimate (log intensity, higher = more binding, comparable within an allelic series)
binding signal [36]: 10.4 upbm affinity estimate (log intensity, higher = more binding, comparable within an allelic series)
binding signal [37]: 10 upbm affinity estimate (log intensity, higher = more binding, comparable within an allelic series)
binding signal [10]: 9.69 upbm affinity estimate (log intensity, higher = more binding, comparable within an allelic series)
binding signal [38]: 10.4 upbm affinity estimate (log intensity, higher = more binding, comparable within an allelic series)
binding signal [39]: 7.25 upbm affinity estimate (log intensity, higher = more binding, comparable within an allelic series)
